Hits are enriched below; roughly 2.4% of the tested compounds scored in any of these assays.
Platelet DG rel: platelet dense granule release activity; 300,000 tested, 0.22% active; AID 1663; inhibition, %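 (compounds screened at 7.5 µM in platelet-rich plasma)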; human platelet-rich plasma, SFLLRN dense granule ATP release, luminescence;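 active = mean replicate score, as percent of positive control, at or above 50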
SENP7 block: inhibitors of human SENP7 protease; Q9BQF6; inhibition, % at 5 µM; AID 434973; recombinant SENP7, Z-RLRGG-aminoluciferin luminescence, 40 min; 330,000 tested, 1.5% active;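 active = inhibition above about 50% at the single test dose, limit read from the data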;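 also: plate controls were DMSO with enzyme for no effect and no enzyme buffer wells for full effect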
SENP6 block: blocks the human protease SENP6. 330,000 tested, 1.8% active. inhibition, % at 10 µM. Q9GZR1. AID 2599. Recombinant SENP6 catalytic domain, aminoluciferin luminescence;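 active = inhibition above about 50% at the single tested dose, limit read from the data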;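 also: plate controls were DMSO wells with enzyme for no effect and DMSO wells lacking enzyme for full effect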
Target sequence (Q9GZR1 628-1112 limits assumed): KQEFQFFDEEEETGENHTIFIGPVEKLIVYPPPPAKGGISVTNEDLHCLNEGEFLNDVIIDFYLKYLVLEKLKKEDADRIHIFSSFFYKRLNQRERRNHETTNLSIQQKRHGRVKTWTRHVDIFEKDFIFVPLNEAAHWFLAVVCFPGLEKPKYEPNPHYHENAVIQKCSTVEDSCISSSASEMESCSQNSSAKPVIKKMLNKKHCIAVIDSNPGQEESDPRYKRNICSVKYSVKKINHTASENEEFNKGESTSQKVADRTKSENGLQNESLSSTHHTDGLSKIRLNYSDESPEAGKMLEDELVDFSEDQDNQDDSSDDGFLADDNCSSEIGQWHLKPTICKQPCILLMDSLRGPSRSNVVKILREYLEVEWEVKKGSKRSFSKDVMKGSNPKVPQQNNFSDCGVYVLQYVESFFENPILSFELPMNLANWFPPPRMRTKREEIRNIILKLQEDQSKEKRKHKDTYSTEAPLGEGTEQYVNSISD
SENP8 block-1: blocks human SENP8 cleavage of Nedd8 substrate | Q96LD8 | recombinant SENP8, Nedd8 substrate fluorescence | inhibition, % at 20 µM | 360,000 tested, 0.64% active; in the data active = inhibition mostly above about 40%, no sharp cut-off; inactive = mostly below about 27%
SENP8 block-2: inhibitors of human SENP8 protease | Q96LD8 | purified SENP8, Z-RLRGG-aminoluciferin cleavage, luminescence | inhibition, % at 10 µM | 330,000 tested, 1.2% active | AID 2540; in the data active = inhibition above about 50%
SENP8 confirm: human SENP8 inhibition, confirmed; 6,200 tested, 40% active; Recombinant SENP8, Z-RLRGG-aminoluciferin luminescence, 60 min; inhibition, % at 12.5 µM; AID 488912; shares compounds with SENP7 block;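 active = mean inhibition across replicates above about 50%, limit read from the data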
SENP6 confirm: human SENP6 inhibition, confirmed | shares compounds with SENP7 block | recombinant SENP6, Z-RLRGG-aminoluciferin luminescence | inhibition, % at 12.5 µM | 6,200 tested, 58% active
SENP7 conf: human SENP7 inhibition, confirmed; shares compounds with SENP7 block; recombinant SENP7, Z-RLRGG-aminoluciferin luminescence, 40 min; inhibition, % at 12.5 µM; 6,200 tested, 69% active; AID 488917
Casp3 select: inhibits human caspase-3 in SENP selectivity test. 6,200 tested, 60% active. purified caspase-3, Z-DEVD-aminoluciferin luminescence, 60 min. inhibition, % at 12.5 µM. shares compounds with SENP7 block. AID 488918;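 active = mean inhibition above about 50%, limit read from the data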;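 also: plate controls were enzyme with DMSO for no effect and wells without caspase-3 for full effect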
Luc interf: interferes with luciferase luminescence in SENP counter-screen; AID 488919; 6,200 tested, 39% active; Pre-incubated SENP8/Z-RLRGG-aminoluciferin, luciferase luminescence interference; inhibition, % at 12.5 µM; shares compounds with SENP7 block;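 active = mean inhibition above about 50% when retested at one dose, limit read from the data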;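 also: plate controls were DMSO wells with completed reaction for no effect and substrate without enzyme for full effect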
The depositor's hits bear a star; i = inactive; . = not tested or not shown.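 The calls were made as follows, unless noted: active = mean inhibition above about 50% in the one-dose retest (limit read from the data); inactive = the rest.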

SMILES	Platelet DG rel	SENP7 block	SENP6 block	SENP8 block-1	SENP8 block-2	SENP8 confirm	SENP6 confirm	SENP7 conf	Casp3 select	Luc interf
COc1ccc(N2CCN(CCCN)CC2)cc1	63*	-1	-15	20	-1	.	.	.	.	.
Nc1c(C(=O)NCCCc2ccccc2)c2nc3ccccc3nc2n1Cc1cccs1	0	35	60*	-285	46	-18	11	0	-5	-6
O=C(Nc1ccc(Cl)cc1)Nc1nccs1	6	52*	68*	16	25	50*	50*	77*	39	37
O=c1[nH]c(=S)[nH]c(O)c1N=Nc1ccc(SC(F)F)cc1	5	83*	100*	25	91*	81*	95*	89*	95*	62*
CCCCCCn1c(N)c(C(=O)NCCN2CCOCC2)c2nc3ccccc3nc21	1	22	36	-432	7	.	.	.	.	.
CC(C)c1ccc(N=Nc2c(O)[nH]c(=O)[nH]c2=O)cc1	2	1	-8	24	-9	.	.	.	.	.
COc1cc2c(cc1OC)-c1c3c(cc4c1[C@@H](C2)N(C)CC4)OCO3	-1	46	78*	i	32	10	38	8	4	-3
COC(=O)C1=C(c2ccccc2OCc2ccccc2)C[C@@H]2CC[C@H]1N2C(=O)NCc1ccc(C(C)(C)C)cc1	.	5	-2	6	4	.	.	.	.	.
CCCCn1c(N)c(C(=O)NCc2cccs2)c2nc3ccccc3nc21	-2	38	88*	-257	93*	10	18	17	2	2
CCCCC1(CCCC)C(=O)NC(=Nc2cccc(C)c2)NC1=O	9	1	-3	21	-10	.	.	.	.	.
COCCCn1c(N)c(C(=O)NCCC(C)C)c2nc3ccccc3nc21	0	63*	81*	-288	77*	-6	13	-1	4	-6
COC(=O)C1=C(c2cc3ccccc3s2)C[C@@H]2CC[C@H]1N2C(=O)NCCS(C)=O (stereo not given in full)	2	2	3	-6	-1	.	.	.	.	.
O=C(Nc1ccccc1)c1c(O)[nH]c(=S)[nH]c1=O	-1	61*	63*	-3	52*	62*	54*	88*	82*	60*
Nc1nonc1C(=O)N/N=C/c1ccc([N+](=O)[O-])o1	2	3	13	34	9	.	.	.	.	.
CCC(C)N1C(=O)NC(=O)C2(Cc3c(ccc4ccccc34)N(C)C2)C1=O (stereo not given)	1	16	76*	-28	11	-20	-7	-6	-6	-6
CCCCCn1c(N)c(C(=O)NCc2cccs2)c2nc3ccccc3nc21	-3	40	80*	.	84*	12	14	8	-2	-4
COC(=O)C1=C(c2ccc(S(C)(=O)=O)cc2)C[C@@H]2CC[C@H]1N2C(=O)NC(C)C	1	-2	-14	24	0	.	.	.	.	.
CCC(CO)NC(=O)C1C=C2c3cccc4[nH]cc(c34)CC2N(C)C1 (stereo not given)	0	-6	13	-394	4	.	.	.	.	.
COC(=O)c1nc(-c2ccc3c(n2)C(=O)C(N)=C(OC)C3=O)c(N)c(-c2ccc(OC)c(OC)c2O)c1C	3	13	76*	49*	81*	-8	-3	10	-2	-4
CCN(C(=O)COC(=O)c1cn(C)c2ccccc12)c1ccc(F)cc1	.	-1	1	7	1	.	.	.	.	.
COc1ccc(Cn2c(N)c(C(=O)NCc3ccco3)c3nc4ccccc4nc32)cc1	-1	28	58*	-415	25	-4	-6	-4	-1	-6
CN(C)C(=O)Oc1ccc(-c2cn3cc(Cl)ccc3n2)cc1	20	94*	-1	-190	91*	-24	93*	102*	97*	44
Fc1cccc(F)c1-c1nc(-c2ccc(Cl)cc2)no1	-13	61*	71*	6	65*	31	66*	63*	40	32
CN1/C(=C\C=Nc2ccccc2)C(C)(C)c2ccccc21	4	2	1	-15	3	.	.	.	.	.

Screening data from PubChem BioAssay.
